Assay results: PubChem BioAssay (EPA / NIEHS)
Results filed as inconclusive are left out. Activity calls are given as the source filed them. Rule for the calls, unless noted: active = hit-call score of the fitted dose curve at least 0.9, where 1 is the maximum; inactive = score below 0.9.

Experiments:
[1] = ATG_PXRE_CIS: Attagene CIS-FACTORIAL HepG2 Assay for human Pregnane X Receptor Element (PXRE) (AID 2282957); details: HepG2 Attagene CIS-FACTORIAL PXRE reporter, mRNA; actives raise or lower the signal
How it was run: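 Multiplexed cis-reporter assay in transiently transfected human HepG2 cells; 24 h chemical exposure. Reporter transcripts quantified by RT-PCR with fluorescent labeling and capillary electrophoresis.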

[2] = ATG_RORE_CIS: Attagene CIS-FACTORIAL HepG2 Assay for human RAR-related Orphan Receptor Element (RORE) (AID 2282959); details: HepG2 Attagene cis-factorial RORE reporter, mRNA; actives raise or lower the signal
How it was run: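 Transient MRTU transfection of human HepG2 liver cells (FuGene 6); 24 h compound exposure; TriZol RNA, oligo(dT) RT, PCR, FAM labeling, HpaI cut, CE fragment analysis. DMSO = negative control/baseline.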

[3] = ATG_Sox_CIS: Attagene CIS-FACTORIAL HepG2 Assay for human SRY-box transcription factor (SOX) (AID 2282960); details: HepG2 Attagene cis-factorial SOX reporter, mRNA; actives raise or lower the signal
How it was run: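 Endogenous factor activity in human liver HepG2 cells carrying transfected cis-regulated reporter units. RNA taken 24 h post-dose, reverse-transcribed, PCR-amplified and sized by capillary electrophoresis. Gain or loss of signal fitted relative to DMSO.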

[4] = biological target: Transcription factor Sp1 (Homo sapiens) (UniProt P08047); test: ATG_Sp1_CIS: Attagene CIS-FACTORIAL HepG2 Assay for human Specificity Protein 1 (Sp1) (AID 2282961); details: HepG2 Sp1 cis-reporter transcription, actives raise or lower the signal
Transcription factor Sp1 (Homo sapiens), sequence (P08047 whole entry, looked up): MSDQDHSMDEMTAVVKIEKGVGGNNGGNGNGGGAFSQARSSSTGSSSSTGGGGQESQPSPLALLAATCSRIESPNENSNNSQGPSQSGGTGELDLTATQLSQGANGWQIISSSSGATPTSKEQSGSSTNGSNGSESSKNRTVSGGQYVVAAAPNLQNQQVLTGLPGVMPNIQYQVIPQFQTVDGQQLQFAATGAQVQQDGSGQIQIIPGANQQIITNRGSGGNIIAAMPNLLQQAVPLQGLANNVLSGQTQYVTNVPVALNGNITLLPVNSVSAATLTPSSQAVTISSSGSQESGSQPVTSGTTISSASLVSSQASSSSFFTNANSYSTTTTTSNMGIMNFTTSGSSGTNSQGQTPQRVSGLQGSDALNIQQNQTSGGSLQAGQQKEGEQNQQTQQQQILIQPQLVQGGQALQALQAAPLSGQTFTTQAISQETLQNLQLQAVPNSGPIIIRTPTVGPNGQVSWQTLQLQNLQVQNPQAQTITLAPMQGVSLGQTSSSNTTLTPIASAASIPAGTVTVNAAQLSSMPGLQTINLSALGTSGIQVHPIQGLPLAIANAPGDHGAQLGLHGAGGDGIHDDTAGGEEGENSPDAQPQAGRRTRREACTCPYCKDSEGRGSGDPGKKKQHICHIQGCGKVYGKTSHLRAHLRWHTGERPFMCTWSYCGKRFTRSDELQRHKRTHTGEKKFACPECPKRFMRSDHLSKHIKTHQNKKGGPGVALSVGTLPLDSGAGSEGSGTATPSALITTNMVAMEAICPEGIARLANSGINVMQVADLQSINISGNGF
How it was run: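 Transient MRTU-transfected HepG2, 24 h compound exposure. Total RNA → oligo(dT) RT → PCR of reporter → 6-FAM primer extension → HpaI digest → CE. Endpoint fitted both directions vs DMSO.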

[5] = ATG_SREBP_CIS: Attagene CIS-FACTORIAL HepG2 Assay for human Sterol Regulatory Element Binding (SREBP) (AID 2282962); details: HepG2 Attagene cis-factorial SREBP reporter, mRNA; actives raise or lower the signal
How it was run: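 Transfected HepG2 (cis-regulated reporter library, endogenous TFs) → compound 24 h → total RNA → oligo(dT) RT → reporter-specific PCR → FAM primer extension, HpaI cut → CE fluorescence. Fit bidirectional vs DMSO.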

[6] = biological target: Signal transducer and activator of transcription 3 (Homo sapiens) (UniProt P40763); test: ATG_STAT3_CIS: Attagene CIS-FACTORIAL HepG2 Assay for human Signal Transducer and Activator of Transcription 3 (STAT3) (AID 2282963); details: HepG2, Attagene cis-factorial STAT3 reporter transcription; actives raise or lower the signal
Signal transducer and activator of transcription 3 (Homo sapiens), sequence (P40763 whole entry, looked up): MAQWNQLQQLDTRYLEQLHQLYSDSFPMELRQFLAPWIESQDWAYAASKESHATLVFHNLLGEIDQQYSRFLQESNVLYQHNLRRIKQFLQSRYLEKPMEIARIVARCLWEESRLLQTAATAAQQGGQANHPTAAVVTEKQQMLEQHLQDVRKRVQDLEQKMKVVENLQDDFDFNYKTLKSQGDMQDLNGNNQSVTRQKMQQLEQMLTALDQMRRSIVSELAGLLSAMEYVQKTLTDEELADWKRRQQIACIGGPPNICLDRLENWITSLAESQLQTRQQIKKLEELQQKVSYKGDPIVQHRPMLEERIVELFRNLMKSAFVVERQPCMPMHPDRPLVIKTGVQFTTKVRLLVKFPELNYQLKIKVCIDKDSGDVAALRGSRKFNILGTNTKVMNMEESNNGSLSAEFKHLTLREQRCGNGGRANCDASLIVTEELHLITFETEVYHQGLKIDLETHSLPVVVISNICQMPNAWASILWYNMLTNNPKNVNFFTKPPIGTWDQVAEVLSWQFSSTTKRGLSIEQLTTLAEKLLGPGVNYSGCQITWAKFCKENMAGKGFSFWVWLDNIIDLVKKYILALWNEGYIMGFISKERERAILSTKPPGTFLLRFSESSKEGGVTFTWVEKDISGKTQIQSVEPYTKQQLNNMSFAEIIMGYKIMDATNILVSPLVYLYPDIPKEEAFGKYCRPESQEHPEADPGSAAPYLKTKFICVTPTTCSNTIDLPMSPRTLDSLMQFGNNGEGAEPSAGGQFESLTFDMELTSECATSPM
How it was run: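 HepG2 cells transiently transfected with cis-element-driven multiple reporter transcription units; after 24 h chemical exposure, reporter mRNA measured by RT-PCR, 6-FAM primer-extension labelling, HpaI digestion and capillary electrophoresis. Bidirectional fitting versus DMSO baseline.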

[7] = ATG_TA_CIS: Attagene CIS-FACTORIAL HepG2 Assay for human TA Basal Promoter (AID 2282964); details: HepG2 Attagene CIS-factorial TA basal promoter reporter; actives raise or lower the signal
How it was run: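 Read-out: fluorescent reporter-transcript fragments resolved by capillary electrophoresis after RT-PCR and HpaI digestion. Source: HepG2 cells carrying transiently transfected multi-reporter cis constructs, treated 24 h. Endpoint fitted bidirectionally relative to DMSO.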

[8] = ATG_TCF_b_cat_CIS: Attagene CIS-FACTORIAL HepG2 Assay for human T-Cell-Factor with beta-catenin (TCF/b-cat) (AID 2282965); details: HepG2 TCF/beta-catenin cis-reporter transcription, actives raise or lower the signal
How it was run: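 In this cis-format system, transfected HepG2 cells report endogenous transcription factor activity. Readout after 24 h exposure is reporter transcript abundance from RT-PCR and capillary electrophoresis, analysed for gain or loss of signal versus DMSO.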

[9] = ATG_TAL_CIS: Attagene CIS-FACTORIAL HepG2 Assay for human TAL Basal Promoter (AID 2282966); details: HepG2 Attagene cis-factorial TAL promoter reporter; actives raise or lower the signal;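 note: background control endpoint measuring basal TAL promoter reporter mRNA not a specific factor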
How it was run: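 Steps: transfect HepG2 with multiple reporter transcription units; dose 24 h; isolate RNA, reverse-transcribe, PCR-amplify, label with 6-FAM, digest with HpaI; resolve by capillary electrophoresis. Bidirectional fitting against DMSO baseline.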

[10] = ATG_TGFb_CIS: Attagene CIS-FACTORIAL HepG2 Assay for human Transforming Growth Factor (TGF) (AID 2282967); details: HepG2 Attagene CIS TGFb reporter, mRNA transcription; actives raise or lower the signal
How it was run: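 Transient MRTU transfection of HepG2 (FuGene 6). Dose 24 h. TriZol RNA, oligo(dT) RT, PCR, 6-FAM primer extension, HpaI cut, CE. Bidirectional fit, DMSO = baseline.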

[11] = ATG_VDRE_CIS: Attagene CIS-FACTORIAL HepG2 Assay for human Vitamin D Receptor Element (VDRE) (AID 2282968); details: HepG2 VDRE cis-reporter transcription, actives raise or lower the signal
How it was run: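 HepG2 cells transiently transfected with cis-element reporter units, dosed 24 h; reporter mRNA measured by RT-PCR, 6-FAM labeling, HpaI digestion and capillary electrophoresis. Activity fitted bidirectionally against DMSO baseline.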

[12] = biological target: X-box-binding protein 1 (Homo sapiens) (UniProt P17861); test: ATG_Xbp1_CIS: Attagene CIS-FACTORIAL HepG2 Assay for human X-box Binding Protein 1 (XBP1) (AID 2282972); details: HepG2 XBP1 cis-element reporter, Attagene multiplex; actives raise or lower the signal
X-box-binding protein 1 (Homo sapiens), sequence (P17861 whole entry, looked up): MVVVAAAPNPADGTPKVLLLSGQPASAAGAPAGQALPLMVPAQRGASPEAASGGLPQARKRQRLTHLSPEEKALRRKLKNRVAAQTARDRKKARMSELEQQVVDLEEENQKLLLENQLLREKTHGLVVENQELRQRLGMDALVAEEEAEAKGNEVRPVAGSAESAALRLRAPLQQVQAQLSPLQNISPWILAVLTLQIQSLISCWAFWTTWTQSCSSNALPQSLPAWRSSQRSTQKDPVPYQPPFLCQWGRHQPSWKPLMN
How it was run: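 HepG2, transient MRTU transfection (cis-promoter driven), 24 h compound exposure. Total RNA → oligo(dT) RT → PCR → 6-FAM labeling → HpaI cut → CE. Bidirectional fit vs DMSO.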

[13] = ATG_M_19_TRANS: Attagene TRANS-FACTORIAL HepG2 Assay for M19 Transcription Factor (Internal Marker) (AID 2282974; active = hit-call score of the fitted dose curve at least 0.9, where 1 is the maximum); details: HepG2 Attagene TRANS-FACTORIAL M19 internal marker reporter
How it was run: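 Fluorescence of 6-FAM-labelled reporter cDNA fragments, separated by capillary electrophoresis, served as the readout. These derived from HepG2 cells carrying transfected GAL4-UAS reporter units after 24 h dosing, with DMSO as negative control.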

[14] = ATG_GAL4_TRANS: Attagene TRANS-FACTORIAL HepG2 Assay for GAL4 (Internal Marker) (AID 2282976; active = hit-call score of the fitted dose curve at least 0.9, where 1 is the maximum); details: HepG2 Attagene TRANS GAL4 internal marker reporter
How it was run: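 Liver HepG2 line bearing multiplexed GAL4-UAS reporter constructs; 24 h chemical treatment. Transcripts were quantified as fluorescent fragments on capillary electrophoresis after RT-PCR and HpaI cut, with activity fitted upward from DMSO.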

[15] = biological target: Nuclear receptor subfamily 1 group I member 3 (Homo sapiens) (UniProt Q14994); test: ATG_CAR_TRANS: Attagene TRANS-FACTORIAL HepG2 Assay for human Constitutive Androstane Receptor (CAR) (AID 2282969; active = hit-call score of the fitted dose curve at least 0.9, where 1 is the maximum;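 note: activators raise reporter mRNA above DMSO so AC50 marks induction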); details: HepG2 Attagene TRANS-FACTORIAL CAR reporter
Nuclear receptor subfamily 1 group I member 3 (Homo sapiens), sequence (Q14994 whole entry, looked up, the tested form may be a part): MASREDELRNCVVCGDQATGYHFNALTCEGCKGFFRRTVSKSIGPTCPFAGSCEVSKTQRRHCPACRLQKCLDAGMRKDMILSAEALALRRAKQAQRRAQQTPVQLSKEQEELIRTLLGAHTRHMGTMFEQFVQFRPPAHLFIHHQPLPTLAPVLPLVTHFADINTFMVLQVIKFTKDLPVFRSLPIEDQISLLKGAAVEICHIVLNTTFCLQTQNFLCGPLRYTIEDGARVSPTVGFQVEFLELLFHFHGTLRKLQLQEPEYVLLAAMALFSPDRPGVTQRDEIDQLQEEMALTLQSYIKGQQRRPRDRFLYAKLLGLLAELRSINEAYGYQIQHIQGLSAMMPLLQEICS
How it was run: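 HepG2 cells transiently transfected with multiplexed GAL4-UAS reporter units expressing chimeric NR-Gal4 proteins; compound exposure 24 h. Reporter mRNA measured by RT-PCR, 6-FAM labelling, HpaI digestion and capillary electrophoresis; gain-of-signal fitted against DMSO baseline.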

[16] = biological target: Estrogen receptor (Homo sapiens) (UniProt P03372); test: ATG_ERa_TRANS: Attagene TRANS-FACTORIAL HepG2 Assay for human Estrogen Receptor alpha (ERa) (AID 2282970; active = hit-call score of the fitted dose curve at least 0.9, where 1 is the maximum); details: HepG2 Attagene TRANS ERa GAL4 reporter, mRNA
Estrogen receptor (Homo sapiens), sequence (P03372 whole entry, looked up, the tested form may be a part): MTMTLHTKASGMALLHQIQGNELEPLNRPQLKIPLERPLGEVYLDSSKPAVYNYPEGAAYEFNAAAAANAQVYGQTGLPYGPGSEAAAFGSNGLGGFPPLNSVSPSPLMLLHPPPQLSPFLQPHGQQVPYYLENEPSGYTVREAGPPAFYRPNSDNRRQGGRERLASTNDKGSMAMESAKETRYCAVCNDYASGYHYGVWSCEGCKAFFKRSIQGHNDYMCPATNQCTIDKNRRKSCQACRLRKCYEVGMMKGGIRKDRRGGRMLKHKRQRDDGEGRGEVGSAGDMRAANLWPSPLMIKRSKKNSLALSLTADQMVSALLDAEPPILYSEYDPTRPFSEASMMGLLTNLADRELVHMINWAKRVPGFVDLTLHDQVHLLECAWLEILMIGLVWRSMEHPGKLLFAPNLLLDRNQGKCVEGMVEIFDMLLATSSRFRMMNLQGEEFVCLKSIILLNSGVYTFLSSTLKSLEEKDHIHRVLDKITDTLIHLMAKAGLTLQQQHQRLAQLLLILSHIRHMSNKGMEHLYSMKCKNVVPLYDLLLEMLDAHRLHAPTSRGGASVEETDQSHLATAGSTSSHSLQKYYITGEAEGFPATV
How it was run: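 Multiplexed cell-based reporter format in HepG2: chimeric ERa-Gal4 protein drives GAL4-UAS reporter transcription. Fluorescent reporter mRNA quantified by capillary electrophoresis 24 hours after dosing; endpoint fitted as signal gain against DMSO.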

[17] = biological target: Glucocorticoid receptor (Homo sapiens) (UniProt P04150); test: ATG_GR_TRANS: Attagene TRANS-FACTORIAL HepG2 Assay for human Glucocorticoid Receptor (GR) (AID 2282978; active = hit-call score of the fitted dose curve at least 0.9, where 1 is the maximum;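 note: activators score as hits since higher reporter transcript over DMSO is fitted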); details: HepG2 Attagene TRANS GR reporter, mRNA transcription
Glucocorticoid receptor (Homo sapiens), sequence (P04150 whole entry, looked up, the tested form may be a part): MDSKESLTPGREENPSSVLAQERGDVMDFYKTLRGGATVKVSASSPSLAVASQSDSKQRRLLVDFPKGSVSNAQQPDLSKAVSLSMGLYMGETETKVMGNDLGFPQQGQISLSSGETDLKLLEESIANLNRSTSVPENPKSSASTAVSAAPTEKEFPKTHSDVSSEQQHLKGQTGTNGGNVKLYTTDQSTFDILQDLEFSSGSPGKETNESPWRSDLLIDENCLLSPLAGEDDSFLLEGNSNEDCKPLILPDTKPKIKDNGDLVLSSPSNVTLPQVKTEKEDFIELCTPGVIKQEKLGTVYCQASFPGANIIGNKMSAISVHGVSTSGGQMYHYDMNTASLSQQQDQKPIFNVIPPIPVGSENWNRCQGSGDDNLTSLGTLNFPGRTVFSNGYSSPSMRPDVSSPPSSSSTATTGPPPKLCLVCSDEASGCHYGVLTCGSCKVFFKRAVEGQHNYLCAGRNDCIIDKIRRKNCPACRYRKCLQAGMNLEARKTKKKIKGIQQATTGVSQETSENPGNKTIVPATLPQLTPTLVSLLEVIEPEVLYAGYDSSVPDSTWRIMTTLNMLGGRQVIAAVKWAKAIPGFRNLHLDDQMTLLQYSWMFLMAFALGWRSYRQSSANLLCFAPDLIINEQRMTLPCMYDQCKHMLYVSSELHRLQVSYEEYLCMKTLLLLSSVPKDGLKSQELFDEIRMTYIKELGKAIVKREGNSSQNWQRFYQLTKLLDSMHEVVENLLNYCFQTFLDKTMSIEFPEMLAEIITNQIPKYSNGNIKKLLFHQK
How it was run: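 Fluorescent capillary-electrophoresis quantitation of reporter mRNA is the readout, taken 24 h after dosing human HepG2 cells carrying transiently transfected GAL4-UAS reporter units activated by chimeric NR-GAL4 fusions; activity scored as induction over DMSO.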

[18] = biological target: Estrogen-related receptor gamma (Homo sapiens) (UniProt P62508); test: ATG_ERRg_TRANS: Attagene TRANS-FACTORIAL HepG2 Assay for human Estrogen-Related Receptor gamma (ERRg) (AID 2282977; active = hit-call score of the fitted dose curve at least 0.9, where 1 is the maximum;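 note: hits increase reporter signal over DMSO so potencies reflect activators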); details: HepG2 Attagene TRANS reporter, ERRg transactivation
Estrogen-related receptor gamma (Homo sapiens), sequence (P62508 whole entry, looked up, the tested form may be a part): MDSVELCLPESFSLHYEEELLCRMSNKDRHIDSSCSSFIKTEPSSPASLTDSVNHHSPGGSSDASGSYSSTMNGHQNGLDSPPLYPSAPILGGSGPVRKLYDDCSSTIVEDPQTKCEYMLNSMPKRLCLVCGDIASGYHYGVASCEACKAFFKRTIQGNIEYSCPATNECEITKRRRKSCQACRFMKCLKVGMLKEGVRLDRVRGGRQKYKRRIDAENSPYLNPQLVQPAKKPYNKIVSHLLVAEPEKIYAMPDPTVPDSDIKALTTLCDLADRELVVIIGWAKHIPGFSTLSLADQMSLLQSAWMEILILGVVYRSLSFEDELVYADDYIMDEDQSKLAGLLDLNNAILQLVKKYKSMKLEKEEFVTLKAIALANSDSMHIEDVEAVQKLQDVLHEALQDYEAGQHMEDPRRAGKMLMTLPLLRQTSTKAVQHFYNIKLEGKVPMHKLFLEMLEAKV
How it was run: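 HepG2 cells transiently transfected with multiplexed GAL4-UAS reporter units and chimeric NR-Gal4 constructs were exposed to test chemicals for 24 h. Reporter mRNA was measured by RT-PCR, 6-FAM primer extension, HpaI digestion and capillary electrophoresis; gain-of-signal versus DMSO.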

CS(=O)(=O)NC(=O)c1cc(Oc2ccc(C(F)(F)F)cc2Cl)ccc1[N+](=O)[O-]
AC50 [1]: 8.23 µM (active) | outcome [2]: inactive | outcome [3]: inactive | outcome [4]: inactive | outcome [5]: inactive | outcome [6]: inactive | outcome [7]: inactive | outcome [8]: inactive | outcome [9]: inactive | outcome [10]: inactive | outcome [11]: inactive | outcome [12]: inactive | outcome [13]: inactive | outcome [14]: inactive

CCCCCOC(=O)c1ccccc1C(=O)OCCCCC
AC50 [1]: 27.3 µM (active) | outcome [2]: inactive | outcome [3]: inactive | outcome [4]: inactive | outcome [5]: inactive | outcome [6]: inactive | outcome [7]: inactive | outcome [8]: inactive | outcome [9]: inactive | outcome [10]: inactive | AC50 [11]: 89.8 µM (active) | outcome [15]: inactive | outcome [16]: inactive | outcome [12]: inactive | outcome [14]: inactive | outcome [17]: inactive

Oc1ccc2ccc3cccc4ccc1c2c34
AC50 [1]: 13 µM (active) | outcome [2]: inactive | outcome [3]: inactive | outcome [4]: inactive | outcome [5]: inactive | outcome [6]: inactive | outcome [7]: inactive | outcome [8]: inactive | outcome [9]: inactive | outcome [10]: inactive | outcome [11]: inactive | outcome [12]: inactive | outcome [13]: inactive | outcome [17]: inactive

Cc1ccc(N)cc1
outcome [1]: inactive | outcome [2]: inactive | outcome [3]: inactive | outcome [4]: inactive | outcome [5]: inactive | outcome [6]: inactive | outcome [7]: inactive | outcome [8]: inactive | outcome [9]: inactive | outcome [10]: inactive | outcome [15]: inactive | outcome [12]: inactive | outcome [13]: inactive | outcome [18]: inactive
